From PubChem BioAssay
Active and inactive are the calls of the source. How the calls were made is not given here.

Each compound was assayed against Pantothenate synthetase (Mycobacterium tuberculosis (strain ATCC 25618 / H37Rv)) (UniProt P9WIL5) (assay: Coupled enzyme confirmation of inhibitors against recombinant Mtb PanC (AID 375;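 further: 0% = full reaction with vehicle and 100% = no enzyme background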)). Conditions: coupled enzyme assay; at 10 µM, stronger effect = higher value.
Sequence of Pantothenate synthetase (Mycobacterium tuberculosis (strain ATCC 25618 / H37Rv)) (P9WIL5 whole entry, looked up): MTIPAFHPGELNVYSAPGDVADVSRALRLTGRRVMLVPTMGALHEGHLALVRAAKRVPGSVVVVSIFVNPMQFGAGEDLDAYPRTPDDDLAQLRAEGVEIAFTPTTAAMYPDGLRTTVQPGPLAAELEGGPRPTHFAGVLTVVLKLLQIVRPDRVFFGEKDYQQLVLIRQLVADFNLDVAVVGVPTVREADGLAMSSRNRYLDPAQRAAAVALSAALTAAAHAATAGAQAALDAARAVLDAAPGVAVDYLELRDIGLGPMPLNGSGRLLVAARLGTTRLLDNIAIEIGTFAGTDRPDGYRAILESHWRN
O=C(c1ccccc1)c1ccc2nc[nH]c2c1 was tested, and the inhibition was 0% (inactive).
O=C(CSc1nnnn1C1CCCCC1)N1CCc2ccccc21 was tested, and the inhibition was 0% (inactive).
COc1ccccc1NS(=O)(=O)c1ccc(OC)c(OC)c1 was tested, and the inhibition was 8% (inactive).
In the case of O=C(COC(=O)C12CC3CC(CC(C3)C1)C2)NCc1ccco1, the inhibition is reported as 0% (inactive).
With CC(C)(C)NC[C@H](O)COc1nsnc1N1CCOCC1 the inhibition was 2% (inactive).
In the case of CCOC(=O)c1c(NCc2ccc3c(c2)OCO3)c2ccccc2[nH]c1=O, the inhibition is reported as 0% (inactive).
C=CCSc1nnc(-c2cccnc2)o1 was tested, and the inhibition was 0% (inactive).
O=C(NCc1nnc(SCC(=O)N2CCC(Cc3ccccc3)CC2)o1)c1ccccc1F was tested, and the inhibition was 0% (inactive).
In the case of CC(=O)Nc1ccc(S(=O)(=O)N2CCN(C(C)CCc3ccccc3)CC2)cc1 (stereo not given), the inhibition is reported as 2% (inactive).
In the case of COc1ccc(NC(=O)Cn2nnc(-c3ccccc3F)n2)cc1Cl, the inhibition is reported as 0% (inactive).
For O=C(COC(=O)C1CCN(S(=O)(=O)c2cccs2)CC1)c1cc2ccccc2o1, the inhibition was 0% (inactive).
With CCCNC(=O)Nc1ccccc1C(=O)Nc1ccc(OC)cc1 the inhibition was 2% (inactive).
In the case of Cc1ccc(-c2ccc(=O)n(CCC(=O)NCc3ccccn3)n2)cc1, the inhibition is reported as 4% (inactive).
In the case of COC(=O)c1ccc(-c2ccc(CNCC(O)c3ccccc3)o2)cc1 (stereo not given), the inhibition is reported as 1% (inactive).
Cc1nn(C)c(C)c1NC(=O)CSc1nc(Cc2ccccc2)nc2c1cnn2-c1ccccc1 was tested, and the inhibition was 2% (inactive).
O=C(c1ccccc1-c1ccccc1)N1CCN(c2ccccn2)CC1 was tested, and the inhibition was 0% (inactive).
With COc1cccc(NC(=O)c2ccccc2NS(C)(=O)=O)c1 the inhibition was 0% (inactive).
O=C1c2ccccc2S(=O)(=O)N1CC(O)Cn1c2ccccc2c2ccccc21 (stereo not given) was tested, and the inhibition was 0% (inactive).
In the case of O=C(NC1CCCC1)c1c[nH]c2ccc(F)cc2c1=O, the inhibition is reported as 0% (inactive).
With COCCCn1c(=N)c(C(=O)NCC2CCCO2)cc2c(=O)n3cccc(C)c3nc21 (stereo not given) the inhibition was 0% (inactive).
For C(/CCc1ccccc1)=N\n1cnnc1, the inhibition was 8% (inactive).
For COCCNC(=O)CN(C)S(=O)(=O)c1ccc(Br)cc1, the inhibition was 0% (inactive).
With COc1ccc(Cl)cc1-c1n[nH]c(=S)o1 the inhibition was 0% (inactive).
For CC1C/C=C/C=C/C=C/C=C/C(O[C@@H]2O[C@H](C)[C@@H](O)[C@H](N)[C@@H]2O)CC2OC(O)(CC(O)CC3OC3/C=C/C(=O)O1)CC(O)C2C(=O)O (stereo not given in full), the inhibition was 5% (inactive).
With N=c1ncn(CC(O)CN2CCOCC2)c2nc(N3CCOCC3)[nH]c12 (stereo not given) the inhibition was 0% (inactive).
In the case of O=c1c2cnn(-c3ccccc3)c2ncn1/N=C/c1ccncc1, the inhibition is reported as 5% (inactive).
For COc1ccc(S(=O)(=O)n2ccnc2)c2cccnc12, the inhibition was 4% (inactive).
In the case of O=C(Cn1c(=O)[nH]c2ccsc2c1=O)N1CCN(c2ccc(F)cc2)CC1, the inhibition is reported as 0% (inactive).
In the case of c1ccc(-c2nnc(CSc3nncs3)o2)cc1, the inhibition is reported as 0% (inactive).
c1ccc(-c2noc(C3CCCCC3)n2)nc1 was tested, and the inhibition was 0% (inactive).
In the case of O=C(c1c(Cl)nc2sccn12)N(C(=O)c1c(Cl)nc2sccn12)c1ccc(Cl)cn1, the inhibition is reported as 0% (inactive).
For Cc1sc2nc(SCC(=O)NCCO)n(C)c(=O)c2c1C, the inhibition was 0% (inactive).
With O=C(Cc1ccc(Br)cc1)N1CCCCCC1 the inhibition was 1% (inactive).
With COC(=O)c1cccc(NC(=O)CSc2nnc(COc3ccccc3)n2C)c1 the inhibition was 0% (inactive).
For O=C1CCC(=O)N1OCCCCOc1ccccc1, the inhibition was 2% (inactive).
Cn1cccc1Cc1nnc(SCC(N)=O)n1-c1ccc(F)cc1 was tested, and the inhibition was 0% (inactive).
In the case of CCOc1ccc(OCc2cccc(C(=O)N3CCOCC3)c2)cc1, the inhibition is reported as 2% (inactive).
CSCCC(NC(=O)c1ccco1)C(=O)O (stereo not given) was tested, and the inhibition was 0% (inactive).
In the case of Cn1c(=O)n(CCC(=O)O)c2ccccc21, the inhibition is reported as 7% (inactive).
For CCc1cc2c(=O)c(-c3ccc4c(c3)OCCO4)coc2cc1OC(=O)c1ccco1, the inhibition was 0% (inactive).
